Experimental data published in PubChem BioAssay AID540263 (National Center for Advancing Translational Sciences (NCATS), 2011).
The campaign covered roughly 340,000 compounds. About 100 (0.029%) were called active. Not shown: some 8% with an inconclusive outcome. The call rests on the fitted dose curve. Shown is part of a subset that was picked to be rich in actives.

biological target: Importin subunit beta-1 (Homo sapiens) (UniProt Q14974); test: qHTS Assay for Inhibitors of Rango (Ran-regulated importin-beta cargo) - Importin beta complex formation; details: Rango CFP/YFP FRET sensor + importin beta, 45 min; series mostly up to 92.2 µM; inhibition of complex formation: at the top concentration;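 further: 0% = DMSO wells and 100% = buffer wells lacking importin beta; nearly all actives have a fitted effect of over 15% in size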
Description: NIH Molecular Libraries Probe Production Centers Network [MLPCN] NIH Chemical Genomics Center [NCGC] MLPCN Grant: R03 MH090808-01A1 Assay Submitter (PI): Petr Kalab NCGC Assay Overview: The small GTPase Ran regulates transport of macromolecules between the nucleus and the cytoplasm (nuclear transport) and has important functions in mitotic spindle assembly, nuclear envelope (NE) formation and nuclear pore complex (NPC) assembly. RanGTP gradient is thought to promote spindle assembly by providing a spatial clue to microtubule nucleation and Aurora A activation. Because the localized release and binding of importin alpha cargo relays this spatial clue to SAFs, inhibitors of the Rango - importin beta complex can then be used in further understanding their role in cell cycle specifically in mitosis progression. […] Activation of Aurora A has been linked to different types of cancer and a number of Aurora kinase inhibitors are being developed as potential canter therapeutics therefore, identified inhibitors of this complex could be developed into potential anti-mitotic probes for cancer treatment. Purified recombinant proteins Rango and importin beta were provided by the assay submitter. The assay used a fluorescence resonance energy transfer (FRET) Rango biosensor that contains the IBB of human snurportin 1 flanked by yellow fluorescent protein (EYFP) at the amino terminus and cerulean CFP10 at the carboxy terminus. […] Inhibitors will therefore be identified based on the ability to interfere with the FRET signal decrease. DMSO treated and no importin beta (buffer only) wells were used as negative and positive controls respectively. FRET readings were obtained at two time points. FRET reading prior to importin beta addition (pre-read) were used flag potential compound interference; FRET reading after importin beta addition (post-read) were used to identify inhibitors using the FRET ratio parameter.
NCGC Assay Protocol Summary: Two and a half uL/well of Rango-buffer solution (50 nM Rango, 1x PBS, 1mM DTT, 0.02% Tween-20, 0.1% BSA final concentrations) was dispensed into 1536-well assay plates (Greiner, solid black medium-binding plates) with Aurora Discovery BioRAPTR Flying Reagent Dispenser (FRD; Beckton-Dickenson). Compound solution (23 nL) was transferred to the assay plate using Kalypsys pin tool equipped with a 1536-pin tool and incubated at room temperature for 5 min followed by a FRET pre-read using the PerkinElmer Envision plate reader. Two and a half uL/well of Importin beta - buffer solution (0.125 microM importin beta, 1x PBS, 1mM DTT, 0.02% Tween-20, 0.1% BSA final concentrations) were then added and incubated at room temperature giving a final reaction volume of 5uL. After 45min FRET post-read was obtained via the Envision plate reader using the same optics and settings as the pre-read (CFP/YFP optimized dual optical module D450/D505; excitation mirror CFP 430/24 nm; and emission filters CFP 486/10 nm and YFP 530/10 nm).

Chain of Importin subunit beta-1 (Homo sapiens) (Q14974 whole entry, looked up): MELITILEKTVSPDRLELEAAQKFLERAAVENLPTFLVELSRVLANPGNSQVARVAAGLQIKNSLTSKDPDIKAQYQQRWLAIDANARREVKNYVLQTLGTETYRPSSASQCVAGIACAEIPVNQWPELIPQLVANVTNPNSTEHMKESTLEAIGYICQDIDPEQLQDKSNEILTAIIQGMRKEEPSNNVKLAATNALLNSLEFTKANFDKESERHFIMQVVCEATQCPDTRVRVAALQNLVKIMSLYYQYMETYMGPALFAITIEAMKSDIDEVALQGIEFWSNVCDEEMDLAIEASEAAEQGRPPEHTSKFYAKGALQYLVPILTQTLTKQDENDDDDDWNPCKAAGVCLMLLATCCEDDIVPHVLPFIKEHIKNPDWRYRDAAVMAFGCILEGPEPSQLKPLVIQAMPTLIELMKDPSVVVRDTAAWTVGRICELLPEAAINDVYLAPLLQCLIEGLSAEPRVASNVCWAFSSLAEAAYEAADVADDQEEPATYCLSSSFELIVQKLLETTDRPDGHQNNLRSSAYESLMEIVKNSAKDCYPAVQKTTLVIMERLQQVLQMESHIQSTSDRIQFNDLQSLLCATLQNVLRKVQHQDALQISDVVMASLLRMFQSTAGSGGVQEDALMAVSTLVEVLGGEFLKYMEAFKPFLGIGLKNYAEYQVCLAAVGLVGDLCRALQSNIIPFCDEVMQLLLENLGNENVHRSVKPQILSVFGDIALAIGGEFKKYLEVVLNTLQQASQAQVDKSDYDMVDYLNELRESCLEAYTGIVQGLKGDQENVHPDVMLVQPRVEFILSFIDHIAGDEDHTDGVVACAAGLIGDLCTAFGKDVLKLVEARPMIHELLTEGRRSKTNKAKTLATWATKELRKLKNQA

Inhibition of complex formation, inactive:
CC(C)=CCc1ccc(O)c(=O)cc1C(C)C -0.975%
O=C(Nc1ccc2ccccc2c1[N+](=O)[O-])c1ccccc1 3.45%
COc1ccc(Cl)cc1C=CC=NNC(=O)c1ccncc1 4.63%
CC(C)(C)OC(=O)N1CCC(C(=O)Nc2cccc(C(=O)NCCc3ccccc3)c2)CC1 1.14%
COC1=CC(=O)OC(C)(c2ccccc2)C1 (centres undefined) -1.43%
Cc1ccc(Nc2c(O)nc[nH]c2=O)cc1C -7.42%
CCCN(CC(=O)Nc1ccccc1C)C(=O)c1ccc(OCC(=O)N2CCOCC2)c(OCC)c1 -0.312%
COc1ccc(-c2ccc3c(c2)[C@@H]2C[C@H](N(C)S(=O)(=O)c4ccccc4)[C@H]([C@H](C)O)C(=O)N2CC3)cc1 -1.31%
CC1(C)N=C(N)NC(Nc2ccc(Cl)cc2)=N1 2.24%
CN(C(=O)c1cccc(NC(=O)Cc2ccc(NC(=O)C3CCN(C(=O)C4CCCCC4)CC3)cc2)c1)C1CCC1 -2.04%
CC(C)(C)c1nnc2sc(SCC(O)=C(C#N)c3nc4ccccc4[nH]3)nn2c1=O 0.14%
Cc1ccc(S(=O)(=O)N2CCN(C(=O)c3cc(S(=O)(=O)N4CCOCC4)ccc3F)CC2)cc1 -3.27%
Cc1nn(-c2ncccn2)c2c1C(=O)CC(C)(C)C2Br (centres undefined) -3.68%
CCN(CC(=O)Nc1c(F)cccc1F)C(=O)Cc1cccs1 -5.32%
NC(=O)c1ccc(N2CCCC2)nc1 0.637%
COc1cc2[nH]c(O)c(C=O)c2cc1OC -0.216%
CC/C(=C\c1ccc(Cl)cc1)c1ccncc1 0.876%
COc1ccc(Cl)cc1C=CC=Nc1ccc(S(N)(=O)=O)cc1 -2.29%
COc1ccc(CCNC(=O)c2ccc(NC(=O)CC3SC(N4CCCCC4)=NC3=O)cc2)cc1OC (centres undefined) -3.12%
CSCCC(NC(=O)COc1ccccc1)C(=O)N1CCN(c2cccc(C(F)(F)F)c2)CC1 (centres undefined) 4.24%
CCCCN1CC(COc2ccccc2)Oc2cccc(F)c2S1(=O)=O (centres undefined) 2.87%
O=C(NN=Cc1ccccc1)c1ccccc1 -2.28%
O=C(Nc1c(Br)cc2c(c1Br)Cc1cc([N+](=O)[O-])ccc1-2)C(Cl)Cl -0.563%
CC(=O)OC1CCC2C3CCC4=C(CC(F)C(=O)C4)C3CCC12C (centres undefined) -1.03%
O=[N+]([O-])c1ccc(COc2ccccc2CN2CCOCC2)cc1 3.71%
COc1cccc(CC(=NO)c2cccc(OC)c2)c1 -0.088%
NC(=O)C1(Nc2ccc(-c3ccccc3)cc2)CCCC1 0.958%
O=C(O)C(=Cc1ccccc1[N+](=O)[O-])c1ccccc1 -0.207%
CCOC(=O)c1ccccc1NC(=O)CSc1nc2c(sc(=S)n2CC)c(=O)[nH]1 0.302%
O=C(CCCCCCCC(=O)N1CCCCC1)N1CCCCC1 -2.28%
Nc1cc2c(cc1Br)-c1ccc(F)cc1C2=O -2.11%
O=C1NC(c2ccccc2)Cc2ccncc21 (centres undefined) 0.404%
Cc1ccc(OCCNC(=O)c2cccc(S(=O)(=O)N3CCN(Cc4ccccc4)CC3)c2)cc1 3.25%
O=C1CC(c2ccccc2)C(c2ccccc2)=NN1 (centres undefined) -1.44%
Nc1ccc2c(c1)C(=Cc1cccnc1)c1ccccc1-2 -0.161%
Oc1ccc(-c2nc3ccccc3nc2-c2ccc(O)cc2O)c(O)c1 1.75%
O=C(Nc1ccccc1)Oc1cccc2cccnc12 -0.849%
O=[N+]([O-])c1ccc(NS(=O)(=O)c2ccccc2)c(Cl)c1 -1.29%
O=C(Cc1ccc(Cl)cc1)c1ccccc1 3.5%
O=C1C(=O)N(c2ccccc2)C(c2ccccc2)C1c1ccccc1 (centres undefined) 2.65%
Cc1cc([N+](=O)[O-])ccc1NS(=O)(=O)c1ccccc1 2.79%
O=C(c1ccc2c(c1)C(=O)N(Cc1ccncc1)C2=O)N1CCN(S(=O)(=O)c2ccc(OC(F)(F)F)cc2)CC1 5.12%
O=S(=O)(Cc1ccc(Cl)cc1Cl)c1ccc(Cl)cc1 -2.04%
Cc1c(NS(=O)(=O)c2cccc(C(=O)Nc3ccc(SC(F)F)cc3)c2)c(=O)n(-c2ccccc2)n1C -1.93%
C[n+]1cccc(C(=O)O)c1 8.24%
CCCCN(C(=O)c1cccc(N2C(=O)c3ccccc3C2=O)c1)c1c(N)n(CCCC)c(=O)[nH]c1=O -5.63%
CSCCC(NS(=O)(=O)c1ccc(C)cc1)C(=O)N(C)CC(=O)Nc1ccccc1Br (centres undefined) -2.58%
COc1ccccc1NC(=O)N(O)C1(C#N)CCCCC1 6.65%
O=C(Nc1c[nH]c(=O)[nH]c1=O)OCc1ccccc1 -3.52%
COc1cc2c(cc1OC)C(Cc1cc(OC)c(OC)cc1[N+](=O)[O-])=NCC2 -4.04%
CN(O)C(=S)c1ccccc1 0.436%
Cc1ccc(S(=O)(=O)c2cc3c(=O)n4cccc(C)c4nc3n(CCc3ccccc3)c2=N)cc1C -0.419%
O=C1OC(Oc2ccc(Br)cc2)(c2ccccc2)c2ccccc21 (centres undefined) 4.41%
N#CC1(Nc2ccc(-c3ccc(Cl)cc3)cc2)CCCC1 -0.935%
